Screening data deposited in PubChem by several laboratories.
Compounds with a hit are over-represented: about 1.6% of the library has one in this group of screens.
SUMO HTRF inh = inhibitors of human SUMOylation (UBC9); HTRF SUMOylation assay, SAE1/SAE2 + UBC9, in vitro; inhibition, % at 35 µM; 290,000 compounds, 0.36% hits; AID 2006; in the data active = inhibition above about 50%, passing the limit was not always enough
Target sequence (P63279 whole entry, looked up): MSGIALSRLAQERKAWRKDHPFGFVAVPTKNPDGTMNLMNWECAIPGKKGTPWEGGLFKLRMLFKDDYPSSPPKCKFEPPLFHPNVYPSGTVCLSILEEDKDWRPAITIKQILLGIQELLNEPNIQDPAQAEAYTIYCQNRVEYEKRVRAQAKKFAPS
SIRT5 inh = blocks human SIRT5 desuccinylation of peptide | Q9NXA8 | Purified SirT5, succinyl-peptide AMC, trypsin-coupled fluorescence | inhibition, % at 15 µM | 330,000 compounds, 1.1% hits | AID 652115; in the data active = inhibition above about 15%
Target sequence (Q9NXA8 whole entry, looked up): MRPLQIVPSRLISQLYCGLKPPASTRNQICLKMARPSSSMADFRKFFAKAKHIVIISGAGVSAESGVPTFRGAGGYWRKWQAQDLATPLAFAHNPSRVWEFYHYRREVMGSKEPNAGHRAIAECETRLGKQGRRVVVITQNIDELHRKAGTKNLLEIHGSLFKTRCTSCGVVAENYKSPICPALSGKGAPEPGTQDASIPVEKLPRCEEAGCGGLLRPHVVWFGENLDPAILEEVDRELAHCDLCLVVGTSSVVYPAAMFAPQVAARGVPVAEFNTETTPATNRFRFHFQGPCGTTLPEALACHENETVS
NSD2 inh = NSD2 (human) methyltransferase inhibition; O96028; NSD2 peptide methylation, AlphaScreen, 120 min; inhibition, % at 12.5 µM; 310,000 compounds, 0.54% hits; AID 743445; in the data active = inhibition above about 50%
Casp6 inh = blocks human caspase-6 cleavage activity; purified caspase-6, Z-VEID-R110 cleavage fluorescence; P55212; 350,000 compounds, 0.53% hits; inhibition, % at 12.5 µM;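 active = mean inhibition across replicates at least about 35%, with every replicate also reaching that limit, limit read from the data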
Hits are given with their value; - = inactive; . = no result given; ! = a repeat was not active.

SMILES	SUMO HTRF inh	SIRT5 inh	NSD2 inh	Casp6 inh
C[C@H](CO)N1C[C@H](C)[C@@H](CN(C)C)Oc2ccc(NC(=O)C3CCCCC3)cc2CC1=O	.	-	.	-
Cc1ccc(S(=O)(=O)N(C)C[C@@H]2OCCCC[C@@H](C)Oc3ccc(NS(=O)(=O)c4ccccc4)cc3C(=O)N([C@H](C)CO)C[C@H]2C)cc1	.	21.6	.	-
CCOC(=O)[C@]12CCC=C1N(Cc1ccc(Cl)cc1Cl)C(=O)[C@H](CC(=O)NCCC(C)C)C2	.	-	.	-
NCCCCCNC(=O)[C@@H]1C[C@@H]2C(=O)NCC(=O)N2[C@@H]1c1cccc(OCCO)c1	.	-	.	-
COc1cccc(-c2cn(CC[C@@H]3CC[C@H](NC(=O)CC4CC4)[C@@H](CO)O3)nn2)c1	.	30	.	-
C[C@@H]1CCCCO[C@@H](CN(C)S(=O)(=O)c2ccc(Cl)cc2)[C@@H](C)CN([C@H](C)CO)C(=O)c2cc(NS(=O)(=O)c3ccc(F)cc3)ccc2O1	.	15	.	-
O=C(NNC(=O)c1cccc(S(=O)(=O)Nc2ccccc2F)c1)c1ccncc1	.	18	-	-
Cc1noc(C)c1S(=O)(=O)Nc1ccc2c(c1)CC(=O)N([C@H](C)CO)C[C@@H](C)[C@@H](CN(C)C(=O)Nc1ccccc1)O2	.	-	.	-
COc1cc(NS(=O)(=O)c2ccc(Nc3nc(-c4cccc([N+](=O)[O-])c4)cs3)cc2)nc(OC)n1	-	19	-	-
O=C1CS/C(=N\N=C\c2ccco2)N1c1ccccc1	-	-	-	57
O=C(Cc1ccc([N+](=O)[O-])cc1)c1c(O)cc(O)cc1O	-	-	-	41
COC(=O)C[C@H]1CC[C@@H]2[C@@H](COc3ccc(NC(=O)c4ccc(F)c(F)c4)cc3C(=O)N2C)O1	.	-	.	-
CC(C)NC(=S)Nc1ccc2[nH]c(=O)[nH]c2c1	-	-	-	-
C[C@@H]1CN([C@H](C)CO)C(=O)c2cc(NS(=O)(=O)c3ccc(Cl)cc3)ccc2O[C@@H]1CN(C)Cc1ccc2c(c1)OCO2	.	-	.	-
CC(C)(C)OC(=O)NCCCC[C@H](NC(=O)[C@H](Cc1c[nH]c2ccccc12)NC(=O)OCc1ccccc1)C(=O)O	-	-	-	39
O=C(C[C@H]1C=C[C@@H](NS(=O)(=O)c2ccc(F)cc2)[C@@H](CO)O1)NCc1ccccc1F	.	-	.	-
CO[C@@H]1CN(C)C(=O)c2cc(NC(=O)C3CCOCC3)ccc2OC[C@@H](C)N(Cc2cccnc2)C[C@@H]1C	.	-	.	.
Cc1c(C)c2cc(Cl)c(O)c(CN3CCN(C)CC3)c2oc1=O	52	.	-	.
COc1ccc(S(=O)(=O)Nc2ccc3c(c2)C(=O)N([C@H](C)CO)C[C@H](C)[C@H](CN(C)Cc2ccc4c(c2)OCO4)O3)cc1	.	16	.	-
Cc1ccc(S(=O)(=O)Nc2ccc3c(c2)C(=O)N([C@H](C)CO)C[C@@H](C)[C@@H](CN(C)S(=O)(=O)c2ccccc2)OCCCC[C@@H](C)O3)cc1	.	20.7	.	-
CCOC(=O)c1cc(-c2ccc(N3CCOCC3)cc2)nn1-c1ccccc1C(=O)O	-	-	.	40.3
CNC[C@H]1Oc2ccc(NC(=O)CCN3CCOCC3)cc2C(=O)N([C@@H](C)CO)C[C@H]1C	.	-	.	-
O=C(N[C@@H]1CC[C@H](CC(=O)N2CCN(c3ccccc3)CC2)O[C@@H]1CO)c1ccccc1	.	-	.	-
C[C@@H]1CCCCO[C@H](CN(C)S(=O)(=O)c2cccs2)[C@@H](C)CN([C@H](C)CO)C(=O)c2cc(NC(=O)Nc3ccc4c(c3)OCO4)ccc2O1	.	-	.	-
COCC#Cc1ccc2c(c1)O[C@H](CN(C)C(=O)C1CCC1)[C@@H](C)CN([C@H](C)CO)S2(=O)=O	.	-	.	-
SMILES	SUMO HTRF inh	SIRT5 inh	NSD2 inh	Casp6 inh
Cc1ccc(-c2ccc(/C=C3\C(=O)ON=C3c3ccccc3)o2)c([N+](=O)[O-])c1	-	.	-	.
C=Cc1c(C)c2cc3[nH]c(cc4nc(cc5nc(cc1[nH]2)C(C)=C5CCC(=O)O)C(CCC(=O)O)=C4C)c(C)c3C=C	.	.	.	56.8
COc1ccc2c3c(n(C)c2c1)[C@@H](CO)N(C(=O)C1CCCCC1)CC31CCN(C(=O)CN(C)C)CC1	.	-	.	-
Cc1cc(O)cc(O)c1C(=O)Cc1ccccc1	-	-	-	-
CC(C)C[C@H](NC(=O)c1nc[nH]c1C(=O)NC1CCNCC1)C(=O)OC(C)(C)C	.	17	.	-
C=CCn1c(-c2ccc(Cl)cc2Cl)csc1=Nc1ccc(NC(C)=O)cc1	.	.	-	.
COc1ccc(-c2nc3ccc([N+](=O)[O-])cc3[nH]2)cc1	55	-	-	-
CC(C)c1ccc2c(c1)[C@H]1OCC[C@H]1[C@@H](c1cccs1)N2	-	.	-	.
NC(=S)n1[nH]c(-c2ccc([N+](=O)[O-])cc2)c(N=Nc2cccc([N+](=O)[O-])c2)c1=O	59	-	-	-
O=C(Nc1ccc(Cl)c(Cl)c1)N[C@@H]1CC[C@H](CCn2cc(C3CC3)nn2)O[C@H]1CO	.	27	.	-
CN(C)/C=C1\Oc2ccc3ccccc3c2C1=O	-	112	-	-
CCC(=O)N(C)C[C@@H]1Oc2ncc(-c3ccc(F)cc3)cc2C(=O)N([C@@H](C)CO)C[C@@H]1C	.	24.0	.	-
CC(=O)N1[C@H](C(=O)NCc2ccc(F)cc2)[C@@H](CO)[C@@H]2Cn3c(cccc3=O)[C@@H]21	.	-	.	-
Cc1ccc(C(=O)c2coc3cc([N+](=O)[O-])c(O)c([N+](=O)[O-])c23)cc1	-	-	-	48
COc1ccc(C(=O)NC(=S)Nc2ccc(CN3CCOCC3)cc2)cc1Br	-	15.7	-	-
COc1ccc(S(=O)(=O)N(C)C[C@H]2OCCCC[C@H](C)Oc3ccc(NC(=O)Nc4ccc(F)cc4)cc3C(=O)N([C@H](C)CO)C[C@H]2C)cc1	.	17!	.	-
O=C(C[C@@H]1CC[C@H]2[C@@H](COC[C@H](O)CN2C(=O)Nc2cccc(Cl)c2)O1)NCCCN1CCOCC1	.	-	.	-
CO[C@@H]1CN(C)C(=O)c2cc(NC(=O)c3ccccc3F)ccc2OC[C@@H](C)NC[C@@H]1C	.	-	.	-
CCOC(=O)N1CCN(C(=O)c2cccn3c(=O)c4cc(Cl)ccc4nc23)CC1	57.7	.	-	.
COc1ccc(NC(=O)N(C)C[C@@H]2Oc3ccc(NC(=O)C4CCCCC4)cc3C(=O)N([C@H](C)CO)C[C@@H]2C)cc1	.	-	.	-
CO[C@H]1CN(C)C(=O)c2ccc(NC(C)=O)cc2OC[C@H](C)N(Cc2nccs2)C[C@@H]1C	.	18	.	-
COc1ccc(/C=C2/C(=O)N(c3ccccc3)N=C2C)cc1	.	.	-	.
C[C@@H]1CCCCO[C@H](CN(C)C(=O)CCC(F)(F)F)[C@@H](C)CN([C@H](C)CO)C(=O)c2cc(NC(=O)NC3CCCCC3)ccc2O1	.	-	.	-
COc1ccc2oc(-c3ccco3)cc(=O)c2c1	-	-	.	-
CC(=O)N1N=C(c2cccc(NS(C)(=O)=O)c2)CC1c1cccs1 (configuration not stated)	-	23.1	.	-
C[C@H](CO)N1C[C@H](C)[C@H](CN(C)S(=O)(=O)c2ccc(Cl)cc2)OCCCC[C@H](C)Oc2ccc(NC(=O)Nc3ccc4c(c3)OCO4)cc2C1=O	.	21	.	-
COc1ccc(C#Cc2ccc([C@@H]3[C@@H](CO)N4C(=O)CN(C(=O)c5cccnc5)C[C@@H]34)cc2)cc1	.	-	.	-
COC(=O)CCC(=O)OC1(C)C(=O)C=C2C=C(C3CC3)N(CCCCO)C=C2C1=O (configuration not stated)	-	-	.	37
COc1ccc(S(=O)(=O)Nc2ccc3c(c2)C(=O)N([C@H](C)CO)C[C@H](C)[C@@H](CN(C)Cc2ccc4c(c2)OCO4)O3)cc1	.	-	.	-
